Assay results reported in PubChem BioAssay (NCATS).
Values joined by “and” are separate entries in the source; they are usually repeats but may differ in a detail not shown here. Identical values can stand only once. Inconclusive results are not listed. Active and inactive are the calls of the source. Calls follow the shape of the dose curve; as a rule, active = well fitted cell-killing curve with a large enough effect; inconclusive = small, poorly fitted or top-dose-only effect, or effect the other way; inactive = no such curve, though single readings can be large or run the other way.

Experiment: Viability qHTS for spleen associated tyrosine kinase inhibitor (SYKi) drug resistant MV4-11 cells (AID 1963824); also: nearly all actives have a fitted effect of over 35% in size
Settings: SYKi-resistant MV4-11 viability, CellTiter-Glo, 72 h; series mostly up to 45 µM
Procedure, shortened: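 CellTiter-Glo luminescence, read 10 min after reagent addition, reports viability after a 72 hr compound exposure. Cells are an MV4-11 line made resistant to SYK inhibition, seeded at 500 per well onto compound-containing plates.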
Potency is read from the fitted curve at half-maximal effect.

Question: Which Potency does the source give for `COc1cc2c(cc1OC)[C@@H]1[C@H](O)[C@@H](OC)C=C3CCN(C2)[C@H]31` here?
Answer: 1.8 µM (active)

Question: With `O=C(c1c(F)ccc(NS(=O)(=O)N2CC[C@@H](F)C2)c1F)c1c[nH]c2ncc(-c3cnc(C4CC4)nc3)cc12` as the molecule, how does the Potency read?
Answer: 8.2 µM (active)

Question: With `CN(CCCNC(=O)c1ccc2nc3c(c(Cl)c2c1)CCCC3)Cc1ccccc1` as the molecule, how does the Potency read?
Answer: 8.2 µM (active)

Question: Which Potency does the source give for `COC(=O)C1=CO[C@@H](O[C@@H]2O[C@H](CO)[C@@H](O)[C@H](O)[C@H]2O)[C@@H]2C(CO)=CC[C@]12O` here?
Answer: inactive

Question: For `C=C1C(=O)O[C@@H]2C[C@H](C)[C@@H]3CC(=O)C(C)=C3C[C@H]12`, which Potency is on record?
Answer: 1.16 µM (active)

Question: For `O=C(Nc1cnccc1Cl)N1CCN(Cc2ccc3c(c2)OC(F)(F)O3)CC1`, which Potency is on record?
Answer: 5.9 µM (active)

Question: For `Cc1cc(Nc2ncnc3ccc(NC4=NC(C)(C)CO4)cc23)ccc1Oc1ccn2ncnc2c1`, which Potency is on record?
Answer: 16.4 µM (active)

Question: Which Potency does the source give for `CCCC(=O)Nc1ccc(O)c(C(C)=O)c1` here?
Answer: inactive

Question: Which viability, % of control does the source give for `CC(C)C[C@H](CC(=O)NO)C(=O)N[C@H](C(=O)N[C@@H](C)C(=O)NCCN)C(C)(C)C` here?
Answer: 90.6% [at 9.25 µM] (inactive)

Question: Which Potency does the source give for `COC(=O)C1=CO[C@@H](O[C@@H]2O[C@H](CO)[C@@H](O)[C@H](O)[C@H]2O)/C(=C\CO)[C@@H]1CC(=O)OCCc1ccc(O)cc1` here?
Answer: inactive

Question: For `OCC(O)CCO/N=C1/C(c2c(O)[nH]c3ccccc23)=Nc2ccccc21` (centres undefined), which Potency is on record?
Answer: 0.0517 µM (active)

Question: For `CC(C)S(=O)(=O)Nc1ccc(F)c(C(=O)c2c[nH]c3ncc(-c4cccnc4)cc23)c1F`, which Potency is on record?
Answer: 2.91 µM (active)

Question: With `Cc1ccc2c(Nc3ccc(Cl)cc3)nccc2c1Nc1ncccc1-c1ncnc2nc[nH]c12` as the molecule, how does the Potency read?
Answer: 2.31 µM (active)

Question: Which Potency does the source give for `CC(=O)OC[C@@]12[C@H](O)C[C@@H](C)[C@]3(C[C@@H](c4ccoc4)OC3=O)[C@H]1C[C@H](O)C[C@]21CO1` here?
Answer: inactive

Question: For `O=c1[nH]c2ccccc2n1CCN1CCN(c2cccc(C(F)(F)F)c2)CC1`, which Potency is on record?
Answer: 23.1 µM (active)

Question: Which Potency does the source give for `C=C(COC(=O)C(C)C)C1Oc2cc(C(C)=O)ccc2C1OC(=O)C(C)C` (centres undefined) here?
Answer: inactive

Question: Which Potency does the source give for `NS(=O)(=O)Nc1ncnc(OCCOc2ncc(Br)cn2)c1-c1ccc(Br)cc1` here?
Answer: 14.6 µM (active)

Question: Which Potency does the source give for `Cn1cc(CCn2cnc(-c3cnn(C)c3)c2-c2ccc(C#N)cc2)cn1` here?
Answer: inactive

Question: With `C[C@]12CCC(=O)C=C1[C@@H](O)C[C@@H]1[C@@H]2[C@@H](O)C[C@@]2(C)[C@H]1CC[C@]2(O)C(=O)CO` as the molecule, how does the Potency read?
Answer: inactive

Question: Which Potency does the source give for `C/C=C(\C)C(=O)O[C@H]1[C@@H](O[C@]2(COC(=O)CC(C)C)O[C@H](COC(=O)C(C)CC)[C@@H](OC(C)=O)[C@@H]2O)O[C@H](COC(C)=O)[C@@H](O)[C@@H]1O` (some centres undefined) here?
Answer: inactive

Question: With `CNC(=O)c1ccccc1Sc1ccc2c(/C=C/c3ccccn3)n[nH]c2c1` as the molecule, how does the Potency read?
Answer: 8.41 µM (active) and 1.3 µM (active) and 3.32 µM (active)

Question: Which Potency does the source give for `CN(C)CC/C=C1\c2ccccc2Sc2ccc(Cl)cc21` here?
Answer: 15 µM (active)

Question: For `CCN(CC)CCNc1ccc(CO)c2sc3ccccc3c(=O)c12`, which Potency is on record?
Answer: 3.76 µM (active)

Question: For `CO[C@H]1C[C@@H]2CC[C@@H](C)[C@@](O)(O2)C(=O)C(=O)N2CCCC[C@H]2C(=O)O[C@H]([C@H](C)C[C@@H]2CC[C@@H](OC(=O)C(C)(CO)CO)[C@H](OC)C2)CC(=O)[C@H](C)/C=C(\C)[C@@H](O)[C@@H](OC)C(=O)[C@H](C)C[C@H](C)/C=C/C=C/C=C/1C`, which Potency is on record?
Answer: 10.2 µM (active)

Question: With `Cc1ccc(NS(=O)(=O)c2cc3c(cc2F)NC(=O)CC3)cc1Cl` as the molecule, how does the Potency read?
Answer: 16.4 µM (active)

Question: With `CCOc1ccc(Cc2nccc3cc(OCC)c(OCC)cc23)cc1OCC` as the molecule, how does the Potency read?
Answer: 0.15 µM (active)

Question: Which Potency does the source give for `Cc1ccc(Cl)c(Nc2ccccc2C(=O)O)c1Cl` here?
Answer: 15 µM (active)

Question: Which Potency does the source give for `CC(=O)OC1CC2C3(C)CCC(OC(=O)CC(=O)O)C(C)(C)C3CCC2(C)C2(C)CCC(C3(C)CCC(=O)O3)C12` (centres undefined) here?
Answer: 6.32 µM (active)

Question: For `COC(=O)C1=COC(O[C@@H]2O[C@H](CO)[C@@H](O)[C@H](O)[C@H]2O)C2C(C)C(=O)CC12` (some centres undefined), which Potency is on record?
Answer: inactive
